Only some compounds are listed: those with a hit (about 15% of all), similar ones and a draw of the others.
RORgamma inh – ROR gamma (mouse) transcription inhibition; P51450; AID 2551; Potency, µM (series often up to 53.6 µM), without a hit: top-dose activity change, negative = inhibition, hits mostly inhibitors; Drosophila S2 Gal4-RORgamma UAS-luciferase reporter, 20 h; 310,000 tested, 5.4% active; further: nearly all actives have a fitted effect of over 60% in size
Target sequence (P51450 whole entry, looked up, the tested form may be a part): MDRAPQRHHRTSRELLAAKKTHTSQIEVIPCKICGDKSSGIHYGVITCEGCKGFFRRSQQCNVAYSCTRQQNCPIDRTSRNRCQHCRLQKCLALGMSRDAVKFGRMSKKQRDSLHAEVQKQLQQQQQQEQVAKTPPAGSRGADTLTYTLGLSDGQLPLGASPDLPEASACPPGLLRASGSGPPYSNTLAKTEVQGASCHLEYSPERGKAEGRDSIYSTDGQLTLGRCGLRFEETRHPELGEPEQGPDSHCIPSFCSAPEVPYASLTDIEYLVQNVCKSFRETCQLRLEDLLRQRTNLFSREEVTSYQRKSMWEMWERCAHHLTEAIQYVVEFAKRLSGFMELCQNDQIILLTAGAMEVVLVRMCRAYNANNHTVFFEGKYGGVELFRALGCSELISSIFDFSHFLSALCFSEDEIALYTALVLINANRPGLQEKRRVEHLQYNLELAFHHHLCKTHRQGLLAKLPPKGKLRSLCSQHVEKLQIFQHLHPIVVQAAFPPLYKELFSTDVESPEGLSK
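Stable Schneider cell line, Gal4 DNA-binding domain fused to ROR gamma, UAS-luciferase. Cmpd 1 hr RT → CuSO4 700 uM final → 20 hr RT → luciferase reagent 10 min → luminescence.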
VP16 counter – counter-screen for ROR gamma inhibitors: Gal4-VP16 reporter; Drosophila S2 Gal4-VP16 UAS-luciferase, luminescence, 20 h; Potency, µM (highest dose often 53.6 µM), without a hit: at the top dose activity, negative = inhibition, hits mostly inhibitors; 310,000 tested, 3.5% active; AID 2546;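 further: Gal4-VP16 expression switched on by copper sulfate through the metallothionein promoter; nearly all actives have a fitted effect of over 50% in size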
ELG1 repair inh – inhibitors of ELG1-dependent DNA repair in HEK293T cells; HEK293T ELG1-luciferase reporter, luminescence, 16 h; DNA damage induced by 5-fluorouridine; Potency, µM (doses to about 46.1 µM), without a hit: top-dose activity change, negative = inhibition, hits mostly inhibitors; 330,000 tested, 2.3% active; AID 504467; further: nearly all actives have a fitted effect of over 55% in size
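Overnight (16 hr) co-exposure of 2,000 cells/well to 5-fluorouridine and compound at 37 °C preceded detection. Luciferase was quantified via ONE-Glo luminescence; loss of signal denotes inhibition.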
ALOX12 inh – inhibitors of human 12S-lipoxygenase ALOX12; P18054; purified 12hLO, xylenol orange hydroperoxide absorbance; Potency, µM (doses to about 108 µM), without a hit: at the highest dose activity change, negative = inhibition, usual class: inhibitors; 580,000 tested, 1.1% active; AID 1671190
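Purified human 12hLO at 150 nM in 25 mM Hepes, 0.01% Triton X-100, pH 7.0, preincubated 15 min at room temperature with compound. Reaction started with 40 uM arachidonic acid, 30 min at room temperature. Hydroperoxide measured by Fe-xylenol orange, 573/405 nm absorbance ratio.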
DT40 TDP1 CPT – DT40-hTDP1 cell growth loss with CPT; chicken DT40 Tdp1-/-;hTDP1 cells + 20 nM CPT, ATP luminescence, 48 h; Potency, µM (series often up to 46.2 µM), for inactives: top-dose activity change, negative = growth inhibition, most hits filed as inhibitors; 420,000 tested, 12% active; AID 686979; further: nearly all actives have a fitted effect of over 55% in size
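Chicken DT40 Tdp1-/- cells complemented with human TDP1, 400 cells/well, exposed to compounds plus 20 nM camptothecin for at least 48 h at 37 C; viability read as ATP content by CellTiter-Glo luminescence.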
TDP1 cell noCPT – qHTS for Inhibitors of human tyrosyl-DNA phosphodiesterase 1 (TDP1): qHTS in cells in absence of CPT; DT40 Tdp1-/- hTDP1 cells, no CPT, ATP luminescence, 48 h; Potency, µM (highest dose often 46.2 µM), for inactives: top-dose activity change, negative = growth inhibition, hits mostly inhibitors; 420,000 tested, 15% active; further: nearly all actives have a fitted effect of over 55% in size
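Stably hTDP1-transfected Tdp1-null chicken DT40 cells were treated with library compounds minus camptothecin and grown for at least 48 hr at 37 °C, after which cellular ATP was quantified by luminescence.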
Active calls of the source: *; ? = inconclusive; . = not tested or not shown; [ ] = remark or other dose. The call rests on the fitted dose curve; in most records, active means well fitted curve in the direction sought with a large enough effect; inconclusive means small, poorly fitted or top-dose-only effect, or another doubt; inactive means no such curve, though single readings can be large; an effect the other way counts as inactive or inconclusive. On the % scale 0 is the no-effect control and ±100 the full control effect; potency means the concentration at half of the fitted maximal effect.

SMILES | RORgamma inh | VP16 counter | ELG1 repair inh | ALOX12 inh | DT40 TDP1 CPT | TDP1 cell noCPT
Cc1c(-c2nc3ccccc3[nH]2)c(NC(=O)CC(C)C)n(CC2CCCO2)c1C (centres undefined) | . | . | . | 3% | . | .
Cn1cc(C(C(=O)O)N2CCN(C(c3ccccc3)c3ccccc3)CC2)c2cc(C(=O)O)ccc21 (centres undefined) | . | . | . | -7% | . | .
O=C(CN1CCN(CC(=O)Nc2cccc(F)c2)CC1)NCCc1c[nH]c2ccccc12 | . | . | . | 13% | . | .
Cc1cccc(NC(=O)C2CCN(S(=O)(=O)c3c(C)c(C)cc(C)c3C)CC2)n1 | . | . | ? | -18% | 15µM* | 16µM*
COc1cccc(NC(=O)Cn2c(=O)n(CCCCC(=O)NCc3ccccc3Cl)c(=O)c3ccccc32)c1 | . | . | . | 0% | ? | 18µM*
Cc1cc(=O)n(Cc2ccc(OC(C)C)cc2)c(=S)[nH]1 | 7.9µM* | ? | -1% | 15% | -23% | -21%
Cc1nc(-c2c3n(c(=O)n(CC(=O)Nc4ccc(F)c(Cl)c4)c2=O)CCCC3)no1 | . | . | . | 17% | . | .
Cc1ccc(C23CC4CC(CC(CN)(C4)C2)C3)cc1 | ? | -5% | ? | -14% | 6.5µM* | 10µM*
O=S(=O)(c1cccc2c(I)cccc12)N1CCCNCC1 | ? | -25% | . | -1% | 13µM* | 8.2µM*
CS(=O)(=O)c1ncc(Cl)c(C(=O)Nc2ccc3ccccc3c2)n1 | 2.8µM* | 4.5µM* | ? | -2% | 1µM* | 0.65µM*
Cc1cccc(OCCc2noc(C3CCN(C(=O)NC(C)(C)C)C3)n2)c1 (centres undefined) | . | . | . | 39% | . | .
N#CCOc1ccccc1/C=C/C(=O)c1ccc(F)c(Cl)c1 | . | . | . | -25% | . | .
CC(=O)NCCNc1ncnc2ccc(-c3ccccc3Cl)cc12 | -4% | 12% | . | 32µM* | -9% | ?
O=C(C1CC(=O)N(c2n[nH]c3cccc(F)c23)C1)N1CCSCC1 (centres undefined) | . | . | . | 39% | . | .
COc1ccc2[nH]c(=O)c(CN(Cc3ccccc3OC)Cc3nnnn3CC3CCCO3)cc2c1 (centres undefined) | -33% | -24% | 16µM* | -3% | 23µM* | ?
O=C1Nc2c(Cl)cccc2C1=O | . | . | . | -2% | 15µM* | 23µM*
C=C(C)Cn1c(CCCNC(=O)CCC)nc2ccccc21 | -1%[0.365 µM] | . | 1% | 19% | 13µM* | 15µM*
Cc1cccc(N2CCN(C(=O)CCCn3ncn4c(cc5occc54)c3=O)CC2)c1C | . | . | . | -17% | ? | 26µM*
O=C(N/N=C/c1sc(N2CCOCC2)nc1-c1ccccc1)c1ccc(O)cc1 | 5% | -3% | ? | 2% | ? | ?
CCCN1CCC(N2CCN(c3ccc([N+](=O)[O-])cc3)CC2)CC1 | ? | 1% | -11% | 0.89µM* | ? | 21µM*
COc1ccc2c(c1)-c1nc(NC(=O)c3cccs3)sc1CC2 | 8.9µM* | ? | ? | ? | ? | ?
C[C@@H](CSc1ccc(Br)cc1)CN1CC[C@H](O)CCC1=O | . | . | 25% | -7% | 13µM* | 13µM*
CCCCc1ccc(NC(=S)NCc2cccc(OC)c2)cc1 | 3.5µM* | 0%[10 µM] | -17% | ? | ? | ?
O=C(Nc1cccc2cccnc12)C1(c2ccccc2)CCC1 | . | . | . | 25% | . | .

Compound activity (PubChem BioAssay)
